Screen size: about 5,500 compounds; about 2,000 (36%) were called active. Inconclusive results (about 18%) are left out. Cut-off read from the data, not from the text of the source: active = normalized growth mostly below about 0.91 (no sharp cut-off); inconclusive = no clear call, values can overlap the other calls; inactive = mostly above about 0.92. Some of the results follow.
Experiment: chemical genetic growth profiling, strain panel (AID 1159580);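 note: tested at 20 µM; growth read once vehicle control cultures reached saturation at 30 °C; 1 = growth at the plate median or of vehicle wells; lower values mean less growth of the strain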
Conditions: growth OD

Measured: normalized growth

CCC/C=C/C=C/[C@@H]1C[C@@H](O)[C@@H](O)C(=O)[C@H]1C=O
inactive: S. cerevisiae deletion strains, locus YBR021W, strain FUR4, stronger effect = lower value 1.01 | S. cerevisiae deletion strains, locus YBR229C, strain ROT2, stronger effect = lower value 0.992 | S. cerevisiae deletion strains, locus YCL029C, strain bik1, stronger effect = lower value 0.98 | S. cerevisiae deletion strains, locus YDL035C, strain GPR1, stronger effect = lower value 1 | S. cerevisiae deletion strains, locus YDL074C, strain BRE1, stronger effect = lower value 1.01 | S. cerevisiae deletion strains, locus YDL101C, strain DUN1, stronger effect = lower value 0.994 | S. cerevisiae deletion strains, locus YDL192W, strain arf1, stronger effect = lower value 0.949 | S. cerevisiae deletion strains, locus YDR101C, strain arx1, stronger effect = lower value 0.978 | S. cerevisiae deletion strains, locus YDR162C, strain NBP2, stronger effect = lower value 0.982 | S. cerevisiae deletion strains, locus YDR318W, strain mcm21, stronger effect = lower value 0.959 | S. cerevisiae deletion strains, locus YDR388W, stronger effect = lower value 0.955 | S. cerevisiae deletion strains, locus YDR502C, strain sam2, stronger effect = lower value 0.976 | S. cerevisiae deletion strains, locus YEL061C, strain CIN8, stronger effect = lower value 0.984 | S. cerevisiae deletion strains, locus YER110C, stronger effect = lower value 0.999 | S. cerevisiae deletion strains, locus YER155C, strain BEM2, stronger effect = lower value 0.955 | S. cerevisiae deletion strains, locus YER167W, strain BCK2, stronger effect = lower value 0.976 | S. cerevisiae deletion strains, locus YGL078C, strain dbp3, stronger effect = lower value 0.94 | S. cerevisiae deletion strains, locus YGL086W, strain mad1, stronger effect = lower value 0.976 | S. cerevisiae deletion strains, locus YGL248W, strain PDE1, stronger effect = lower value 1 | S. cerevisiae deletion strains, locus YGR135W, strain pre9, stronger effect = lower value 0.988 | S. cerevisiae deletion strains, locus YGR252W, strain gcn5, stronger effect = lower value 1.16 | S. cerevisiae deletion strains, locus YHR030C, strain SLT2, stronger effect = lower value 0.978 | S. cerevisiae deletion strains, locus YHR079C, strain IRE1 (second series), stronger effect = lower value 0.981 | S. cerevisiae deletion strains, locus YHR094C, strain hxt1, stronger effect = lower value 0.97 | S. cerevisiae deletion strains, locus YHR129C, strain ARP1, stronger effect = lower value 0.99 | S. cerevisiae deletion strains, locus YHR200W, strain rpn10, stronger effect = lower value 0.972 | S. cerevisiae deletion strains, locus YIL066C, strain RNR3, stronger effect = lower value 0.971 | S. cerevisiae deletion strains, locus YIL073C, strain SPO22, stronger effect = lower value 1.03 | S. cerevisiae deletion strains, locus YIR030C, strain dcg1, stronger effect = lower value 0.975 | S. cerevisiae deletion strains, locus YJL095W, strain BCK1, stronger effect = lower value 1.03 | S. cerevisiae deletion strains, locus YJL134W, strain LCB3, stronger effect = lower value 0.947 | S. cerevisiae deletion strains, locus YJL168C, strain set2, stronger effect = lower value 0.973 | S. cerevisiae deletion strains, locus YJL187C, strain SWE1 (second series), stronger effect = lower value 1.03 | S. cerevisiae deletion strains, locus YJR043C, strain POL32, stronger effect = lower value 0.99 | S. cerevisiae deletion strains, locus YJR075W, strain HOC1, stronger effect = lower value 0.977 | S. cerevisiae deletion strains, locus YKL190W, strain CNB1, stronger effect = lower value 0.964 | S. cerevisiae deletion strains, locus YKR001C, strain vps1, stronger effect = lower value 0.901 | S. cerevisiae deletion strains, locus YLR058C, strain SHM2, stronger effect = lower value 0.99 | S. cerevisiae deletion strains, locus YLR102C, strain apc9, stronger effect = lower value 0.983 | S. cerevisiae deletion strains, locus YLR330W, strain CHS5, stronger effect = lower value 0.946 | S. cerevisiae deletion strains, locus YLR342W, strain FKS1 (second series), stronger effect = lower value 0.948 | S. cerevisiae deletion strains, locus YLR371W, strain rom2, stronger effect = lower value 0.978 | S. cerevisiae deletion strains, locus YLR418C, strain cdc73, stronger effect = lower value 0.999 | S. cerevisiae deletion strains, locus YML016C, strain PPZ1, stronger effect = lower value 0.986 | S. cerevisiae deletion strains, locus YML032C, strain rad52, stronger effect = lower value 0.954 | S. cerevisiae deletion strains, locus YML124C, strain tub3, stronger effect = lower value 0.991 | S. cerevisiae deletion strains, locus YMR078C, strain ctf18, stronger effect = lower value 0.973 | S. cerevisiae deletion strains, locus YMR223W, strain ubp8, stronger effect = lower value 0.929 | S. cerevisiae deletion strains, locus YMR263W, strain SAP30, stronger effect = lower value 0.992 | S. cerevisiae deletion strains, locus YMR307W, strain GAS1, stronger effect = lower value 1.04 | S. cerevisiae deletion strains, locus YNL067W, strain RPL9B, stronger effect = lower value 0.986 | S. cerevisiae deletion strains, locus YNL153C, strain GIM3, stronger effect = lower value 1.01 | S. cerevisiae deletion strains, locus YNL233W, strain BNI4, stronger effect = lower value 0.973 | S. cerevisiae deletion strains, locus YNL307C, strain MCK1, stronger effect = lower value 0.954 | S. cerevisiae deletion strains, locus YNL322C, strain KRE1, stronger effect = lower value 0.984 | S. cerevisiae deletion strains, locus YOL012C, strain htz1 0.336 | S. cerevisiae deletion strains, locus YOL147C, strain pex11, stronger effect = lower value 0.986 | S. cerevisiae deletion strains, locus YOR061W, strain CKA2, stronger effect = lower value 0.986 | S. cerevisiae deletion strains, locus YOR069W, strain VPS5, stronger effect = lower value 0.979 | S. cerevisiae deletion strains, locus YOR136W, strain idh2, stronger effect = lower value 0.996 | S. cerevisiae deletion strains, locus YOR144C, strain elg1, stronger effect = lower value 0.982 | S. cerevisiae deletion strains, locus YOR184W, strain ser1, stronger effect = lower value 0.938 | S. cerevisiae deletion strains, locus YOR316C, strain cot1, stronger effect = lower value 0.979 | S. cerevisiae deletion strains, locus YPR119W, strain clb2, stronger effect = lower value 0.971 | S. cerevisiae deletion strains, locus YPR163C, strain tif3, stronger effect = lower value 0.983 | S. cerevisiae deletion strains, locus YPR167C, strain met16, stronger effect = lower value 0.979 | S. cerevisiae deletion strains, strain wtn01, stronger effect = lower value 0.973 | S. cerevisiae strains, strain wild type, stronger effect = lower value 0.971
active: S. cerevisiae deletion strains, locus YDL185W, strain tfp1, stronger effect = lower value 0.0596 | S. cerevisiae deletion strains, locus YIL125W, strain kgd1, stronger effect = lower value 0.853 | S. cerevisiae deletion strains, locus YKL009W, strain mrt4, stronger effect = lower value 0.76 | S. cerevisiae deletion strains, locus YKL068W, stronger effect = lower value 0.928 | S. cerevisiae deletion strains, locus YKL085W, strain MDH1 (second series), stronger effect = lower value 0.88 | S. cerevisiae deletion strains, locus YKL085W, strain MDH1, stronger effect = lower value 0.88 | S. cerevisiae deletion strains, locus YLR039C, strain RIC1, stronger effect = lower value 0.496 | S. cerevisiae deletion strains, locus YLR262C, strain YPT6, stronger effect = lower value 0.504 | S. cerevisiae deletion strains, locus YLR268W, strain sec22, stronger effect = lower value 0.829 | S. cerevisiae deletion strains, locus YNL250W, strain rad50, stronger effect = lower value 0.821 | S. cerevisiae deletion strains, locus YNL271C, strain bni1, stronger effect = lower value 0.732 | S. cerevisiae deletion strains, locus YNL298W, strain CLA4, stronger effect = lower value 0.901 | S. cerevisiae deletion strains, locus YNR052C, strain pop2, stronger effect = lower value 0.907 | S. cerevisiae deletion strains, locus YOL006C, strain TOP1, stronger effect = lower value 0.52 | S. cerevisiae deletion strains, locus YPR141C, strain kar3, stronger effect = lower value 0.804

Source: PubChem BioAssay AID1159580 (chemical genetic matrix, 2015)
